In PubChem BioAssay (Tox21) one finds Potency and outcome data, which are given here for 16 compounds.

“And” between values parts separate entries of the source, which are not always exact repeats. Equal values may be shown once. Where a structure was tested more than once in an assay, its records may differ in their call. The source made the active and inactive calls. Unless noted, the call rests on the fitted dose curve; in most records, active means well fitted curve in the direction sought with a large enough effect in the repeat runs; inconclusive means weak or mixed curves; inactive means no such curve, though single readings can be large; an effect the other way counts as inactive or inconclusive.

The nature of assay [1]: qHTS assay for small molecule agonists of the p53 signaling pathway - cell viability (AID 651633; calls by dose curve; further: nearly all actives have a fitted effect of over 30% in size; further: potency means the concentration at half of the fitted maximal effect). The method, boiled down: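 p53RE-bla cells, seeded at 4,000 per well and rested 5 h at 37 C/5% CO2, received compounds in DMSO for 16 h at 37 C. CellTiter-Glo was then added, and luminescence was read after 30 min at room temperature to gauge cytotoxicity.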
(In general: In qHTS, concentration-response curves come from the screen itself.)

Assay [2] is described as follows: qHTS assay to identify small molecule antagonists of the thyroid receptor (TR) signaling pathway (AID 743065). Further: potency means the concentration at half of the fitted maximal effect; nearly all actives have a fitted effect of over 55% in size. The procedure, abridged: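 GH3.TRE-Luc rat pituitary cells carrying two TR response elements driving luciferase were plated for 4 h, given compound plus 1 nM T3 (final), and incubated 23.5 h at 37 C. ONE-Glo luminescence measured reporter inhibition; CellTiter-Fluor fluorescence tracked cytotoxicity.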

Assay [3] deals with Estrogen receptor (Homo sapiens) (UniProt P03372). As to the kind of experiment: qHTS assay to identify small molecule agonists of the estrogen receptor alpha (ER-alpha) signaling pathway (AID 743075; calls by dose curve; further: potency means the concentration at half of the fitted maximal effect).
Assay [4] is described as follows: qHTS assay to identify small molecule antagonists of the estrogen receptor alpha (ER-alpha) signaling pathway using the BG1 cell line - cell viability counter screen (AID 743081).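 Further: compound given together with 17beta-estradiol as the ER stimulus; series mostly up to about 70 µM; nearly all actives have a fitted effect of over 45% in size.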
Assay [5] is described as follows: qHTS assay to identify aromatase inhibitors - cell viability counter screen (AID 743084).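 Further: cells stimulated with testosterone during compound exposure; nearly all actives have a fitted effect of over 55% in size.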 Further: potency means the concentration at half of the fitted maximal effect.
Assay [6] concerns the target Nuclear receptor ROR-gamma (Homo sapiens) (UniProt P51449). The assay can be described thus: qHTS assay to identify small molecule antagonists of the retinoid-related orphan receptor gamma (ROR-gamma) signaling pathway (AID 1159521; further: nearly all actives have a fitted effect of over 50% in size; further: potency means the concentration at half of the fitted maximal effect). The procedure, abridged:
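Cells were plated, rested 4 h at 37 C, exposed to compounds for 2 h, then given 1 uM final doxycycline hyclate to induce RORγ expression. After 16 h, ONE-Glo luminescence from the ROR response element reporter was measured.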

A short description of assay [7]: qHTS assay for small molecule disruptors of the mitochondrial membrane potential (AID 720635). Further: potency means the concentration at half of the fitted maximal effect. The method, boiled down: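 HepG2 cells (2,000/well) attached overnight at 37C, then took compound for 1 hr at 37C, 5% CO2. Mito-MPS dye was added for 30 min; fluorescence was read at 490/535 nm (monomers) and 540/590 nm (aggregates).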
The nature of assay [8]: qHTS assay to identify small molecule antagonists of the androgen receptor (AR) signaling pathway - cell viability counter screen (AID 743033; further: nearly all actives have a fitted effect of over 45% in size; further: potency means the concentration at half of the fitted maximal effect).
The nature of assay [9]: qHTS assay to identify small molecule antagonists of the thyroid receptor (TR) signaling pathway - cell viability counter screen (AID 743064). Further: nearly all actives have a fitted effect of over 50% in size. Further: potency means the concentration at half of the fitted maximal effect. The method, boiled down: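 Rat GH3 pituitary tumor cells stably expressing two TR response elements driving luciferase were plated, rested 4 h, then dosed with library compounds and T3 (1 nM final). After 23.5 h at 37 °C, CellTiter-Fluor was added for 30 min and fluorescence recorded.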

A short description of assay [10]: qHTS assay for small molecule agonists of the antioxidant response element (ARE) signaling pathway - cell viability counter screen (AID 743203; calls by dose curve; further: nearly all actives have a fitted effect of over 55% in size; further: potency means the concentration at half of the fitted maximal effect). The method, boiled down: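 Viability counter screen: stably transfected ARE-bla HepG2 line, 16 hrs compound exposure at 37C/5% CO2, ATP-based CellTiter-Glo luminescence measured in the reporter wells.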
Assay [11] can be described thus: qHTS assay for small molecule activators of the heat shock response signaling pathway (AID 743210; active means well fitted activation curve with a large enough effect in the signal ratio in the repeat runs, with a control signal flat, not every such curve was filed as active; inconclusive means weak or mixed curves; the % refers to the signal ratio; further: potency means the concentration at half of the fitted maximal effect;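 on activation: HeLa cells with beta-lactamase reporter driven by heat shock elements; series mostly up to about 63 µM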). The procedure, abridged:
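Activation of heat shock element-controlled beta-lactamase expression is measured in HeLa cells by LiveBLAzer FRET fluorescence, with compound exposure lasting 5 h at 37 C and substrate loading 2.5 h at room temperature.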

Assay [12] in a line: qHTS assay to identify small molecule agonists of the peroxisome proliferator-activated receptor delta (PPARd) signaling pathway - cell viability counter screen (AID 743211). Further: nearly all actives have a fitted effect of over 55% in size. Further: potency means the concentration at half of the fitted maximal effect. The procedure, abridged: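 Counter screen for cytotoxicity run in parallel with the PPARd reporter screen. Beta-lactamase reporter HEK293H cells exposed to compounds 17 h; ATP-based CellTiter-Glo luminescence quantified viability.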

Assay [13] can be described thus: qHTS assay to identify small molecule agonists of the farnesoid-X-receptor (FXR) signaling pathway - cell viability counter screen (AID 743218). Further: nearly all actives have a fitted effect of over 45% in size. Further: potency means the concentration at half of the fitted maximal effect. The method, boiled down: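 Viability of FXR-bla HEK 293T cells is measured by ATP-based CellTiter-Glo luminescence following 16 h compound treatment at 37 C and a prior 2 h room-temperature beta-lactamase substrate step.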

A short description of assay [14]: qHTS assay to identify small molecule agonists of the vitamin D receptor (VDR) signaling pathway - cell viability counter screen (AID 743224). Further: nearly all actives have a fitted effect of over 50% in size. Further: potency means the concentration at half of the fitted maximal effect. The method, boiled down:
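Compounds were pin-transferred onto VDR-bla cells plated 4 h earlier; following 16 h incubation at 37C, cell viability was quantified by CellTiter-Glo luminescence after 30 min at room temperature.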

Assay [15] concerns the target Estrogen receptor beta (Homo sapiens) (UniProt Q92731). As to the kind of experiment: qHTS assay to identify small molecule antagonists of the estrogen receptor beta (ER-beta) signaling pathway (AID 1259378; active means well fitted inhibition curve with a large enough effect in the signal ratio in the repeat runs, not every such curve was filed as active; inconclusive means weak or mixed curves, or effect the other way; inactive means no such curve, though single readings can be large or run the other way; the % refers to the signal ratio; further: potency means the concentration at half of the fitted maximal effect). The procedure, abridged: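 ER-beta-UAS-bla HEK293T (GripTite) cells in 2% charcoal-stripped FBS medium were preincubated 6 hr at 37C, dosed with compound, then stimulated with 1 nM E2 (final) for 16 hr; beta-lactamase reporter read by B/G FRET fluorescence after 2 hr substrate loading.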

Assay [16] can be described thus: qHTS assay to identify small molecule antagonists of the farnesoid-X-receptor (FXR) signaling pathway - cell viability counter screen (AID 743221; active means well fitted cell-killing curve with a large enough effect in the repeat runs, not every such curve was filed as active; inconclusive means weak or mixed curves, or effect the other way; inactive means no such curve, though single readings can be large or run the other way; further: nearly all actives have a fitted effect of over 50% in size; further: potency means the concentration at half of the fitted maximal effect). The method, boiled down:
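Multiplexed counter screen: viability of FXR-bla HEK 293T cells under agonist stimulation by chenodeoxycholic acid (50 uM, final) and test compound for 16 h at 37 C, measured by CellTiter-Glo luminescence in the reporter wells.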

Assay [17] can be described thus: qHTS assay to identify small molecule antagonists of the androgen receptor (AR) signaling pathway using the MDA cell line - cell viability counter screen (AID 743041; further: nearly all actives have a fitted effect of over 45% in size; further: potency means the concentration at half of the fitted maximal effect). The procedure, abridged: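 qHTS viability read-out; MDA-kb2 AR-luc; R1881-stimulated; 16 h exposure at 37C, 0% CO2; CellTiter-Fluor, 30 min; fluorescence intensity.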
A short description of assay [18]: qHTS assay to identify small molecule antagonists of the estrogen receptor alpha (ER-alpha) signaling pathway - cell viability counter screen (AID 743074; calls by dose curve; further: potency means the concentration at half of the fitted maximal effect).
The nature of assay [19]: qHTS assay to identify small molecule agonists of the hypoxia (HIF-1) signaling pathway (AID 1224846; active means well fitted activation curve with a large enough effect in the signal ratio in the repeat runs, not every such curve was filed as active; inconclusive means weak or mixed curves; the % refers to the signal ratio). The method, boiled down:
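Agonist mode reporter screen. ME-180 cells stably expressing bla under HRE control received test compounds in DMSO for 17 hrs (37C, 5% CO2), and beta-lactamase activity was then detected with the CCF4-AM FRET substrate.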

Assay [20] deals with Androgen receptor (Homo sapiens) (UniProt P10275). As to the kind of experiment: qHTS assay to identify small molecule antagonists of the androgen receptor (AR) signaling pathway using the MDA cell line in the presence of 0.5 nM R1881 (AID 1259243). Further: nearly all actives have a fitted effect of over 50% in size. Further: potency means the concentration at half of the fitted maximal effect. The method, boiled down:
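Antagonist mode quantitative HTS in MDA-kb2 MMTV-luciferase cells, agonist R1881 at 0.5 nM final, 16 hr exposure at 37C and 0% CO2, luminescent detection.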

Estrogen receptor beta (Homo sapiens), sequence (Q92731 whole entry, looked up): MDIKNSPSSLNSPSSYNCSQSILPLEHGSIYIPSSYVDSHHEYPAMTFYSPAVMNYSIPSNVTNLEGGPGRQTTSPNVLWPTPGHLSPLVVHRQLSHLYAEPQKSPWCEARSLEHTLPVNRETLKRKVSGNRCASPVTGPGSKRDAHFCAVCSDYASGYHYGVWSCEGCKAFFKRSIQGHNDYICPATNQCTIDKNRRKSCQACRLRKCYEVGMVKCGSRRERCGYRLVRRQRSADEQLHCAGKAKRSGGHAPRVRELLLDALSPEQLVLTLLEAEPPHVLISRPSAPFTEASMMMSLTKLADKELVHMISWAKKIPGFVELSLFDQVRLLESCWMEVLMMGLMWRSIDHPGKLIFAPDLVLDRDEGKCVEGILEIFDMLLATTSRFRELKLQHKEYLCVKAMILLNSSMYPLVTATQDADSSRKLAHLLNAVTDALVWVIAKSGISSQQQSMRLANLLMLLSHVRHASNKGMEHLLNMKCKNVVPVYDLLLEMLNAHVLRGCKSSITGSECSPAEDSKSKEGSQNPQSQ
Androgen receptor (Homo sapiens), sequence (P10275 whole entry, looked up): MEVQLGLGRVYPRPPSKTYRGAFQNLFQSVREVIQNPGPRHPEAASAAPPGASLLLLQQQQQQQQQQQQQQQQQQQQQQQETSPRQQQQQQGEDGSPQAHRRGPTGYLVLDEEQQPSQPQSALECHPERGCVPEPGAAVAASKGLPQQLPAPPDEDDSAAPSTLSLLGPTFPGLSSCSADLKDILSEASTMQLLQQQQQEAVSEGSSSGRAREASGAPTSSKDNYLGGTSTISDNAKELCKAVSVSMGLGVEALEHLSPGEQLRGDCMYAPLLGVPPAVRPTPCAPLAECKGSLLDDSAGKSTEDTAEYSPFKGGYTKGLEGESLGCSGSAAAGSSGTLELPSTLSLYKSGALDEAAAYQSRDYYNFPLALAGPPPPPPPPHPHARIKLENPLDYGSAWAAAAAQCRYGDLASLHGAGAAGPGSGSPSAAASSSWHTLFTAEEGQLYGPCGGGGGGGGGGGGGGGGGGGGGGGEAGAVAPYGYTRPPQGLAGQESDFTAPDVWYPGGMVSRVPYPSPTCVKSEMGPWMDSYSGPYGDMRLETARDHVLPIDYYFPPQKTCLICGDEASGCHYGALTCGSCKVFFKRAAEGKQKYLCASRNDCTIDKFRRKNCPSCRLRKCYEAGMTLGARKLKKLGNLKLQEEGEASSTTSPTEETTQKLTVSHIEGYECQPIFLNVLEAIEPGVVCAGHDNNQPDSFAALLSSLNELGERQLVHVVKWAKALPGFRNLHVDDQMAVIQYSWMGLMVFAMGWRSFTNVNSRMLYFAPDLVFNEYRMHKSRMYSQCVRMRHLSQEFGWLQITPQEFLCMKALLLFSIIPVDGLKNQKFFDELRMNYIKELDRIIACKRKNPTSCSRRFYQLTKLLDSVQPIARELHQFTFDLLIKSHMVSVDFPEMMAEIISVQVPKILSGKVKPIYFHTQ
Estrogen receptor (Homo sapiens), sequence (P03372 whole entry, looked up): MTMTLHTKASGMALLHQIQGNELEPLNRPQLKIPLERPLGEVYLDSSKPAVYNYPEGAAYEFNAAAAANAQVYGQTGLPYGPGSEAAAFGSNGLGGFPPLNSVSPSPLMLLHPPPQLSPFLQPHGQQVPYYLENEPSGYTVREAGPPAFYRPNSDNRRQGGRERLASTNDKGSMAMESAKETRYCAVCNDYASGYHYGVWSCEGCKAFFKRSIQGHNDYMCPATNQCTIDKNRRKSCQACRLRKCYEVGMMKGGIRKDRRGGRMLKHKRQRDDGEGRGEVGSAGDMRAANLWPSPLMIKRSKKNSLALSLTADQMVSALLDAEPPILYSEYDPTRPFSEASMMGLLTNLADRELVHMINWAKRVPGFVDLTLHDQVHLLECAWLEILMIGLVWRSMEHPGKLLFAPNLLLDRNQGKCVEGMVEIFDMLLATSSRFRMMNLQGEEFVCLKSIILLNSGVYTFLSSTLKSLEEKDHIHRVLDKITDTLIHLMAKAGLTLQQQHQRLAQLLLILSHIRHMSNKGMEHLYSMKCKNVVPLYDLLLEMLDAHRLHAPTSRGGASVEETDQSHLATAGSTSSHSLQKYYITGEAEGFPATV

On to `O=C(Nc1ccccc1-c1ccc(Cl)cc1)c1cccnc1Cl`, for which the Potency entry in [1], in [3], in [4], in assay [5] and in assay [6] was “inactive” each time. Moreover, the Potency in assay [2] is 57.8 µM (active).
For `CC1COC(Cn2cncn2)(c2ccc(Oc3ccc(Cl)cc3)cc2Cl)O1` (configuration not stated), the Potency result in assay [1] and in [11] was “inactive” in each case. Moreover, the Potency was 61.1 µM (active) in assay [7]; 21.9 µM (active) in assay [8]; 48.6 µM (active) in [9]; 12.2 µM (active) in [2]; 54.5 µM (active) in assay [10]; 49 µM (active) in assay [12]. The Potency in assay [13] is 49 µM (active); in [14], 54.9 µM (active); in [15] it was 27.3 µM (active).
As to `COc1ccc(C(c2ccc(OC)cc2)C(Cl)(Cl)Cl)cc1`, the Potency in assay [7] is 13.7 µM (active); in assay [9], 36.2 µM (active); in assay [2], 24.2 µM (active); in assay [3], 19.4 µM [inconclusive] (active); in [6], 48.3 µM (active). Besides, the Potency entry in assay [4] and in assay [16] was “inactive” each time.
In the case of `CC(c1ccccc1)(c1ccc(O)cc1)c1ccc(O)cc1`, the Potency in assay [6] is 48.6 µM (active).
In the case of `CN1CSC(=S)N(C)C1`, the Potency result in assay [1], in [7], in assay [18], in assay [3], in assay [4] and in assay [10] was “inactive” in each case. Further, the Potency in assay [8] is 5.47 µM (active) and 3.46 µM (active); in assay [17] it was 24.3 µM (active); in assay [9], 30.5 µM (active); in assay [2], 3.05 µM (active) and 3.85 µM (active); in [5], 10.8 µM (active) and 27.2 µM (active); in assay [12], 3.87 µM (active). Moreover, the Potency is 4.87 µM (active) in assay [13]; 12.3 µM (active) in assay [16]; 6.13 µM (active) and 3.88 µM (active) in assay [14]; 964 nM (active) and 2.16 µM (active) in assay [6]; 24.2 µM (active) in [15].
For `ClC1=C(Cl)[C@]2(Cl)[C@@H]3[C@@H](Cl)[C@H]4O[C@H]4[C@@H]3C1(Cl)C2(Cl)Cl`, the Potency entry in assay [1], in assay [8], in assay [17], in [18], in assay [3] and in assay [4] was “inactive” each time. In addition, the Potency result in [5], in assay [16] and in assay [15] was “inactive” throughout. Also, the results for the Potency in [7], in [2] and in assay [12] were 27.3 µM (active), 54.5 µM (active) and 54.9 µM (active), respectively. Moreover, the compound was classed as inactive in assay [19].
Turning to `Oc1c(I)cc(I)cc1I`, the Potency result in [20] was “inactive”.
On to `N#Cc1cc([N+](=O)[O-])ccc1N`, for which the result in assay [19] was inactive. Besides, in assay [15], the Potency result is “inactive”.
With `CCOC(=O)C(O)(c1ccc(Cl)cc1)c1ccc(Cl)cc1`, the Potency in assay [1] is 15.5 µM (active); in assay [7], 4.37 µM (active) and 24.3 µM (active); in [8] it was 7.84 µM (active); in assay [17] it was 61.8 µM (active); in assay [9], 6.18 µM (active); in assay [2], 4.91 µM (active) and 61.1 µM (active). For the same compound, the Potency in [18] was 24.8 µM (active) and inactive; in [5], 6.18 µM (active); in assay [10], 24.6 µM (active); in [12] it was 13.9 µM (active) and 43.6 µM (active); in assay [13] it was 24.8 µM (active) and inactive; in [16] it was 44.1 µM (active) and inactive. Further, the Potency in assay [14] is 7.84 µM (active) and 43.6 µM (active); in assay [20], 13.8 µM (active) and 21.7 µM (active); in assay [15], 30.9 µM (active) and 54.5 µM (active). The Potency result in assay [3], in [4] and in assay [11] was “inactive” in each case. Also, the compound was classed as inactive in assay [19].
As for `O=S(=O)(C(Cl)(Cl)Cl)C(Cl)(Cl)Cl`, the Potency in [20] was 17.2 µM (active).
`CO/C=C(/C(=O)OC)c1ccccc1Oc1cc(Oc2ccccc2C#N)ncn1`: the Potency in assay [7] is 2.31 µM (active); in assay [8], 18.5 µM (active); in assay [17], 21.7 µM (active); in assay [9], 33.6 µM (active); in assay [2], 0.411 µM (active); in assay [18] it was 16.5 µM (active). For the same compound, the Potency in [5] is 58.1 µM (active); in [14], 5.22 µM (active); in assay [6] it was 0.581 µM (active); in assay [20], 5.81 µM (active). The Potency result in assay [3] and in [11] was “inactive” in each case.
With `Cc1cc(C)c(C(=O)P(=O)(c2ccccc2)c2ccccc2)c(C)c1`, the Potency in assay [6] was 61.1 µM (active); in assay [20], 54.5 µM (active).
In the case of `Nc1ccc(Cl)cc1Cl`, in assay [11], the Potency result is “inactive”.
On the same count and under the same terms, the result for `Brc1ccc(Br)c(Br)c1` reads “inactive”; that for `ClC1=C(Cl)C(Cl)(Cl)C(Cl)=C1Cl`, 52.9 µM (active).
Turning to `Clc1ccccc1-c1ccccc1Cl`, in assay [7], the Potency is 19.6 µM (active). The Potency result in assay [8], in [17], in assay [9], in assay [18], in [4] and in [10] was “inactive” each time. Besides, the Potency entry in assay [11], in assay [12], in assay [13], in assay [16] and in [14] was “inactive” in each case.
